Only some compounds are listed: those with a hit (about 3.4% of all), similar ones and a draw of the others.
GPR151 ag: activators of human GPR151, primary screen, cell-based, PathHunter beta-arrestin, luminescence | G-protein coupled receptor 151 (Homo sapiens), Q8TDV0 | PathHunter beta-arrestin GPR151 cells | activation, % at 11.2 µM | hit rate 1% among 650,000 | AID 1508602, 2020; in the data active = activation above about 4.9%;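 also: 0% = median of compound wells and 100% = cells with positive control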
FBW7 activator: FBW7 E3 ligase activators, primary screen, biochemical, AlphaScreen, human | normalized activity (activation), % at 26.1 µM | AlphaScreen FBW7–phospho-cyclin E peptide binding, activator screen | hit rate 0.13% among 650,000 | F-box/WD repeat-containing protein 7 (Homo sapiens), Q969H0; in the data active = normalized activity above about 1.9%;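 also: purified mutant Fbw7 with reduced substrate affinity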
Target sequence (Q969H0 whole entry, looked up): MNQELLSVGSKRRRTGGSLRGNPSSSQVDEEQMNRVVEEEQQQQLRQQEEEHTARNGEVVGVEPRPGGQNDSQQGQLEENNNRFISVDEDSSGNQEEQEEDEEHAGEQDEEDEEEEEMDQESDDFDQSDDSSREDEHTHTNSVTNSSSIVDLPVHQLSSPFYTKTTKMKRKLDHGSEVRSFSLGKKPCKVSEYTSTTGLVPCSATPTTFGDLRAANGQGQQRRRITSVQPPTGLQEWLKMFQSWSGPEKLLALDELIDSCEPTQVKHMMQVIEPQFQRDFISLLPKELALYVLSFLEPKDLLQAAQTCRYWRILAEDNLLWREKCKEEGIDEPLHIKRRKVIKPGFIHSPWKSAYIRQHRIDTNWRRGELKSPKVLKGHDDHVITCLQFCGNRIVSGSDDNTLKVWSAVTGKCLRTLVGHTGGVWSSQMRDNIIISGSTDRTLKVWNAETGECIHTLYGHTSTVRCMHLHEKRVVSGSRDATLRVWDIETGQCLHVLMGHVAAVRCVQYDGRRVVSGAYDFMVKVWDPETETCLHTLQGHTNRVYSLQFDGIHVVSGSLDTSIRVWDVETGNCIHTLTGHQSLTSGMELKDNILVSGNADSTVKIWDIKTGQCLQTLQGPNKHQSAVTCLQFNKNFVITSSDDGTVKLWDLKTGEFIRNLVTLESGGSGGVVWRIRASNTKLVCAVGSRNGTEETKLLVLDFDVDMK
MITF primary: MITF inhibitors, primary screen, biochemical, AlphaScreen, human; Microphthalmia-associated transcription factor (Homo sapiens), O75030; AlphaScreen MITF homodimerization, bead proximity signal; inhibition, % at 2.6 µM; hit rate 0.91% among 650,000; AID 1259374, 2018; in the data active = inhibition above about 50%;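 also: 0% = vehicle wells with protein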
TEAD-YAP inh: TEAD-YAP interaction inhibition, primary screen, TEAD-YAP interaction inhibitor project, luminescence, HEK-TIYL cells | TEAD-Gal4/YAP UAS-luciferase luminescence | inhibition, % at 9.12 µM | hit rate 1.4% among 640,000 | AID 1259422, 2018; in the data active = inhibition above about 32%;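 also: 0% = median of test compound wells and 100% = reference inhibitor wells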
* marks the source's active call; other numbers are inactive results.

SMILES | GPR151 ag | FBW7 activator | MITF primary | TEAD-YAP inh
CC1CN(CCOCCOc2ccc(Cl)c(Cl)c2)CC(C)O1 (configuration not stated) | 2.9 | 0.0 | 32.8 | 0.1
CCOC(=O)c1c(C)c(C(=O)Nc2ccc(OC)cc2OC)c(C)n1CC | -0.7 | -0.3 | -5.8 | 45.7*
CCOC(=O)c1cnc2c(C)cccc2c1Nc1ccc(C(=O)OC)cc1 | 1.5 | 0.2 | -2.4 | 7.2
CCCCN(C)C(=O)CSc1nc2ccccc2c(=O)n1CC1CCC(C(=O)NCCc2ccccc2)CC1 (configuration not stated) | -1.7 | 1.9* | 20.2 | -18.6
CCOC(=O)c1c2c(nc3sc(C#N)c(N)c13)CCCC2 | 0.7 | 0.0 | 9.2 | -3.6
COC(=O)c1c(C)oc2ccc(NS(=O)(=O)c3ccc(Cl)cc3)cc12 | 0.4 | 0.1 | -4.9 | 15.8
Cc1ccc(/C=N/NC(=O)CCc2c(C)n[nH]c2C)cc1 | -0.1 | -0.1 | 4.2 | 32.8*
COc1ccccc1OCC(=O)NC1CCCCCC1 | -0.2 | 0.2 | -21.2 | -52.9
COc1ccc(Nc2cc(N3CCCCC3C)c3noc4c3c2C(=O)c2ccccc2-4)cc1 (configuration not stated) | -1.9 | -0.7 | 50.7* | 25.4
Cc1cccc(OCCOc2ccccc2C=O)c1 | 2.9 | 0.1 | -8.9 | -18.4
O=C(CN1CCN(CC(=O)c2ccc(O)c(O)c2)CC1)Nc1ccccc1Cl | 0.7 | -0.2 | 89.4* | 7.0
COc1ccc(-c2nnn(CC(=O)Nc3c(C)cccc3C)n2)cc1 | 0.9 | 0.0 | -6.5 | 7.0
CC(=O)c1cccc(-c2ccc(Nc3cccc(N(C)C)c3)nc2)c1 | 0.7 | -1.0 | 6.3 | -56.6
CCOC(=O)c1ccc(Nc2cc(C)nc3c(C)cc(C)cc23)cc1 | -0.6 | 0.3 | 1.1 | 46.5*
O=C1C(C=NCc2ccncc2)=C(O)c2ccccc21 | -1.2 | -0.1 | 3.4 | 22.2
O=C1/C(=C/c2cccnc2)SC(=S)N1Cc1cccnc1 | 3.6 | 0.1 | 24.6 | 32.9*
COc1ccc2nc(NC(=O)c3cccs3)sc2c1 | -8.0 | 0.1 | -3.7 | 43.6*
CCOC(=O)C1CCCN(c2cc(Nc3ccc4c(c3)OCCO4)c3c4c(onc24)-c2ccccc2C3=O)C1 (configuration not stated) | -0.1 | -0.3 | 3.8 | 37.6*
CC(=O)N1CCN(Cc2ccc3c(c2)CN(C(=O)c2ccccc2)CCO3)CC1 | 0.1 | -0.2 | 0.1 | -16.6
O=C(CSc1nnc2ccc(-c3ccc(F)cc3)nn12)NCCc1ccccc1 | -1.5 | 0.3 | -0.8 | -2.8
CCN(CC)c1ccc(N2CCN(S(=O)(=O)c3cc(C)ccc3OC)CC2)nn1 | 0.9 | 0.0 | 8.6 | 53.8*
COc1ccc(C(=O)Nn2c(SCc3cccc(Br)c3)nc3ccccc3c2=O)cc1 | 0.4 | -0.1 | -0.5 | 51.8*
COc1cc([N+](=O)[O-])cc(/C=N/NC(=O)c2ccccc2[N+](=O)[O-])c1O | 1.9 | -0.8 | 65.3* | -14.8
Nc1ccc(C(=O)Nc2ccc(N)cc2N)cc1 | 3.9 | -0.4 | 3.7 | 9.2
Oc1ccc(/C=N/NC(=S)NCCN2CCOCC2)c(O)c1 | 1.6 | -1.2 | 93.6* | -6.4
SMILES | GPR151 ag | FBW7 activator | MITF primary | TEAD-YAP inh
O=C(N/N=C/c1cc([N+](=O)[O-])ccc1O)c1ccccc1[N+](=O)[O-] | -0.3 | -0.9 | 68.9* | 7.4
O=c1ccn(C2OC(COc3ccc([N+](=O)[O-])cc3)C(O)C2O)c(=O)[nH]1 (configuration not stated) | 0.4 | -0.1 | 6.7 | 1.1
CCOC(=O)/C(=C\Nc1cc(C)ccc1O)[N+](=O)[O-] | 1.7 | -0.2 | 0.7 | -0.2
C/C(O)=C/c1nc2cccnc2nc1/C=C(/C)O | -0.7 | -0.1 | 73.4* | 6.5
COc1ccc(OC)c(C2OC3(C)OC(=N)C(C#N)(C3C)C2(C#N)C#N)c1 (configuration not stated) | -0.5 | -0.1 | 3.7 | -3.0
O=C(COc1ccc([N+](=O)[O-])cc1)c1ccc(OC(F)F)cc1 | 0.1 | -0.1 | 2.7 | 4.6
N=C1/C(=C/c2cccn2-c2cc([N+](=O)[O-])ccc2Cl)C(=O)N=C2SC=CN12 | -1.0 | -0.1 | 8.5 | 36.3*
CCOc1cc(/C=C2/NC(=O)NC2=O)c(Br)cc1O | -0.4 | -0.2 | -28.2 | 43.6*
COc1ccc(C(=O)CC2(O)C(=O)Nc3ccc(Cl)cc32)cc1[N+](=O)[O-] (configuration not stated) | -0.7 | -0.1 | -5.8 | 3.2
C=CCNc1nc2c(c(=O)n(C)c(=O)n2C)n1Cc1ccccc1 | 2.0 | 0.1 | 14.3 | 34.5*
Cc1ccc(S(=O)(=O)n2ccn(CC(=O)Nc3ccc(Br)cc3)c2=O)cc1 | 0.1 | 0.0 | 12.3 | 24.1
CC(=O)c1c(C)[nH]c(C(=O)OCC(=O)Nc2ccc(C)c(Cl)c2)c1C | 1.6 | -0.1 | 4.2 | 9.1
CC(C)NC1CCCc2c1[nH]c1ccc([N+](=O)[O-])cc21 (configuration not stated) | 0.6 | 0.0 | 30.4 | 49.3*
COc1cc2ccccc2cc1C(=O)N/N=C/c1cccs1 | -0.3 | 0.1 | -9.4 | 49.8*
COc1ccc(-c2nc(-c3ccc(Br)cc3)c(-c3ccc(Br)cc3)[nH]2)c(OC)c1 | -0.3 | 0.0 | 5.0 | -7.4
CCOc1ccc(NC(=O)C(=O)NCN(C(=O)CCl)c2ccccc2)cc1 | -1.4 | 0.1 | 18.1 | 46.5*
COCCN=c1scc(-c2ccc(OC(F)F)cc2)n1/N=C/c1ccc([N+](=O)[O-])o1 | 1.3 | -0.9 | 22.3 | 7.4
Cc1ccc(/C=C2/N=C(c3cccc(Cl)c3Cl)OC2=O)o1 | 1.4 | 0.0 | 6.1 | -5.7
O=C(Nc1cccc(O)c1)c1c(O)c2c([nH]c1=O)CCCC2 | 1.0 | -0.1 | 1.8 | 55.9*
COc1ccc(OC)c(CNc2ncc(-c3ccc(Br)cc3)n2C)c1 | -0.4 | 0.2 | 34.8 | 2.8
COc1cc(/C=N/NC(=O)Cc2ccc([N+](=O)[O-])cc2)cc(OC)c1OC | 0.2 | -0.1 | 7.2 | -8.6
COc1ccccc1-c1c2cc(O)c(=O)cc-2oc2cc(O)c(O)cc12 | -0.9 | -0.3 | 104.0* | 7.7
O=C(CSc1nnc2ccc(-c3ccc(F)cc3)nn12)NCc1ccccc1 | -0.8 | 0.0 | 9.4 | 40.6*
O=C(CSc1nc2[nH]ncc2c(=O)n1-c1ccc(Cl)cc1)Nc1ccc(-c2nc3ccccc3o2)cc1 | 1.2 | -0.1 | 2.7 | -5.5
O=C(C1CCN(Cc2ccccc2O)CC1)N1CCCCC1 | -1.3 | 0.3 | 52.4* | 0.0
Cc1cccc(OCC(=O)Nc2ccc(F)c([N+](=O)[O-])c2)c1 | 0.5 | -0.3 | 1.1 | 32.0*

Assay outcomes deposited in PubChem BioAssay by The Scripps Research Institute Molecular Screening Center.
